Bioassay records as filed in PubChem.
Hits are enriched below; roughly 4.6% of the tested compounds scored in any of these assays.
ADAM10 inh: inhibitors of human ADAM10 | O14672 | recombinant ADAM10, EDANS/DABCYL FRET peptide cleavage, 3 h | inhibition, % at 7 µM | 370,000 tested, 0.62% active | AID 720582;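 active = inhibition above a per-campaign cutoff equal to the mean of compounds falling between control-based bounds plus 3 SD, cut at about 20% in these data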;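 note: 0% = DMSO wells while the 100% control is not disclosed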
Target sequence (O14672 214-748 limits assumed): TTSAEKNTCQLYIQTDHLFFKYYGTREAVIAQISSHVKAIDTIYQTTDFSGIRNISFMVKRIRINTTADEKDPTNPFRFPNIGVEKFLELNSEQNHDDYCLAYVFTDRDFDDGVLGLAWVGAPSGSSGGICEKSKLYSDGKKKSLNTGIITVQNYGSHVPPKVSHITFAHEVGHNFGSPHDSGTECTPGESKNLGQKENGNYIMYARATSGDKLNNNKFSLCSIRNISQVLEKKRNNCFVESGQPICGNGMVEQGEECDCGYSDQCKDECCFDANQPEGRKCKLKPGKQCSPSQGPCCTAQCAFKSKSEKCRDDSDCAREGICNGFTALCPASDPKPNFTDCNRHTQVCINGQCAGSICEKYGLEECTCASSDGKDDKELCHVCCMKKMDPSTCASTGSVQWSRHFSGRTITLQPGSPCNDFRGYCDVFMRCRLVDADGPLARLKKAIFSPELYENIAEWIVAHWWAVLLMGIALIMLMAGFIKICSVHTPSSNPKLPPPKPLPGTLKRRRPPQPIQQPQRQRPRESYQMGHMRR
FAS-TE inh: FAS thioesterase (human) inhibition; P49327; recombinant FAS-TE, OMFH fluorogenic substrate, fluorescence endpoint; inhibition, % at 15 µM; 360,000 tested, 0.67% active; AID 602261;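 active = compounds whose normalised, plate-corrected inhibition of enzyme fluorescence in the single-dose primary screen is 50% or more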;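 note: 0% = DMSO with enzyme and 100% = substrate without enzyme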
proKLK7 act: activates the human kallikrein-7 zymogen | AID 652039 | 370,000 tested, 0.9% active | P49862 | activation, % at 7 µM | purified proKLK7, EDANS-DABCYL substrate fluorescence; 100% is mature enzyme control, 0% vehicle;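 active = activation above the mean of all tested compounds plus 3 SD, computed per campaign excluding outliers beyond control limits, cut at about 13% in these data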
NR3A LBD binder: modulates the human NR3A ligand-binding domain; NR3A LBD differential scanning fluorimetry, Tm shift; 0% = protein alone, 100% = glycine-bound protein; Tm shift relative to glycine control, % at 25 µM; 340,000 tested, 2.5% active;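 active = melting temperature shift of at least 10% of the positive control shift, at one fixed dose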
ADAM17 inh: ADAM17 inhibition, QFRET primary screen | P78536 | recombinant ADAM17, EDANS/DABCYL FRET peptide cleavage | inhibition, % at 6.95 µM | 370,000 tested, 0.83% active | AID 720648;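 active = inhibition above the mean of compounds lying between control limits plus 3 SD, set per campaign, cut at about 8.5% in these data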;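 note: 0% = DMSO-only wells as the low control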
ADAM10 confirm: confirmation of inhibitors of human ADAM10 | shares compounds with ADAM10 inh | ADAM10 QFRET peptide cleavage, EDANS fluorescence | inhibition, % at 6.95 µM | 2,100 tested, 1% active | AID 743208;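 active = inhibition above about 20% chosen separately for each screening run, limit read from the data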;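 note: 0% = DMSO wells and 100% = marimastat wells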
ADAM17 counter: ADAM17 inhibition, counter-screen for ADAM10 exosite hits; 2,100 tested, 0.5% active; ADAM17 QFRET peptide cleavage, EDANS fluorescence; inhibition, % at 6.95 µM; shares compounds with ADAM10 inh;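 active = mean triplicate inhibition above the solvent-only control wells' mean plus 3 SD, cut at about 12% in these data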;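 note: 0% = DMSO wells and 100% = marimastat wells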
Starred values were filed as active, the others as inactive; · = no result shown.

SMILES | ADAM10 inh | FAS-TE inh | proKLK7 act | NR3A LBD binder | ADAM17 inh | ADAM10 confirm | ADAM17 counter
O=C(C(=Cc1ccc(O)cc1)c1ccccc1)c1ccccc1 | 30* | 24 | 1 | · | 8 | 8 | 2
O=c1c(-c2ccc([N+](=O)[O-])cc2)coc2c(O)c(O)ccc12 | -2 | 4 | 6 | -4 | -1 | · | ·
CSCCC(NC(=O)c1cc(C)oc1C)C(=O)O (stereo not given) | -5 | -3 | 0 | 1 | -6 | · | ·
COC(=O)c1ccc(NC(=O)CSc2ccccc2)cc1 | 3 | -4 | 0 | -10 | 3 | · | ·
NC(=O)c1ccc(NC(=O)COC(=O)c2cc([N+](=O)[O-])ccc2N2CCOCC2)cc1 | -4 | 36 | 0 | 3 | 0 | · | ·
O=C(NC(NC(=S)Nc1ccc(Cl)c(Cl)c1)C(Cl)(Cl)Cl)c1ccco1 (stereo not given) | 29* | 24 | 2 | 9 | 9 | 4 | 2
COc1cccc(CN2C(=O)[C@H]3Cc4c([nH]c5ccccc45)C(C)(C)N3C2=O)c1 | 21* | 23 | 1 | -1 | 5 | 3 | 1
COc1cc(NC(=O)c2cnn3c(C)cc(C)nc23)cc(OC)c1OC | -2 | · | · | · | -2 | · | ·
CCN1C(=O)[C@H]2[C@@H](c3ccc(-c4ccc5c(c4)OCO5)c(OC)c3)N[C@@](CC(C)C)(C(=O)OC)[C@H]2C1=O | -402 | 32 | -5 | -3 | -103 | · | ·
Cc1cc(C)n2nc(SCc3ccccc3)nc2n1 | 22* | -2 | 0 | 0 | 4 | 0 | 0
Cc1cccc(NC(=O)CCCN=C2NS(=O)(=O)c3ccccc32)c1C | 56* | -8 | 0 | 0 | -5 | 0 | -1
COc1ccc(C2OCCNC3C2C(=O)N(Cc2ccc(OC)cc2OC)C3Cc2ccccc2)cc1 (stereo not given) | -4 | · | · | · | -4 | · | ·
CC(=O)Nc1ccc(S(=O)(=O)Nc2cccc(C(=O)Nc3ccccc3C(=O)O)c2)cc1 | 2 | 0 | 1 | 5 | -2 | · | ·
O=C(CSc1nnc(SCc2ccccc2)s1)NNC(=S)Nc1ccccc1 | 24* | -4 | -1 | 6 | 8 | 0 | 1
COc1cc(/C=N/NC(=O)c2cccs2)ccc1O | -3 | -6 | 0 | 0 | -7 | · | ·
O=C(c1ccc(F)cc1F)N1CCC(Oc2cccnc2)CC1 | 4 | · | 0 | · | 6 | · | ·
CCOC(=O)[C@H]1[C@H]2COc3ccc(Br)cc3[C@H]2N2C(=O)CN(Cc3ccc(C)cc3)C(=O)[C@@]12C | 20* | 14 | 1 | 0 | 5 | 1 | 1
CNc1ccccc1/C(O)=C(\C#N)C(=O)NCc1cccs1 | 2 | · | 0 | · | -1 | · | ·
O=C(OCC#CCSc1nnc(-c2cccc3ccccc23)o1)C1CCCC1 | -43 | · | · | · | -11 | · | ·
COc1ccc(S[C@]2(C(=O)N3CCN(C(C)=O)CC3)CC(=O)N(C(=O)Nc3ccc(C)c(Cl)c3)[C@@H]2c2ccc(OC)cc2)cc1 | 20* | · | 0 | · | 9.5* | 9 | 5
COc1ccccc1C(=O)n1ccc2ccc(-c3ccc4ccn(Cc5ccc(C#N)cc5)c4c3)cc21 | -111 | · | 0 | · | -19 | · | ·
CCOc1ccc(-c2n[nH]c(C)c2-c2ccccc2OC)c(O)c1 | 19 | -2 | 0 | -16 | 4 | · | ·
O=c1[nH][nH]c2c1C(c1ccc(F)cc1)OC(CCc1ccccc1)C2 (stereo not given) | 20* | -13 | 0 | · | 7 | 3 | 1
O=C(/C=C/c1cccc([N+](=O)[O-])c1)Nn1c(-c2ccccc2F)nc2ccccc2c1=O | 24* | 28 | 1 | -7 | 7 | -2 | 0
S=c1[nH]cc(-c2ccccc2)n1-c1ccccc1 | 23* | -6 | 0 | 1 | 11* | -2 | 0
